In PubChem BioAssay:
Active and inactive are the calls of the source.

How the values were obtained:
[1] = E. coli DRC41 culture turbidity changes, primary screen, E. coli filamentation inducer project, strain DRC41, OD650, 48 h (AID 1152);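 also: E. coli MC1000 strain DRC41 lacking acrAB efflux pump and sulA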; settings: E. coli DRC41 (acrAB sulA), higher = more signal, called active from +8 up or from −8 down
[2] = small-molecule binders of probe aLefty1, primary screen, biochemical, small-molecule microarray, 635/667 nm fluorescence (AID 1153); settings: higher = more signal;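 also: score merges spot fluorescence with signal-to-noise ratio from the scanned slide images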
[3] = PSAC antagonists in infected red cells, primary screen, cell-based, P. falciparum Indochina, OD700, 1 h (AID 1154); settings: P. falciparum Indochina infected RBC osmotic lysis, higher = more signal, called active from +8 up or from −8 down
[4] = PSAC antagonists in infected red cells, primary screen, cell-based, P. falciparum Indochina, OD700, 2 h (AID 1155);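 also: lysis reports solute entry through the parasite surface anion channel PSAC; channel blockers reduce lysis of infected cells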; settings: P. falciparum Indochina infected erythrocytes, osmotic lysis OD700; higher = more signal, called active from +8 up or from −8 down
[5] = osmotic lysis modulators in infected erythrocytes, primary screen, PSAC antagonist project, cell-based, P. falciparum Indochina, OD700, 3 h (AID 1156); settings: higher = more signal, called active from +8 up or from −8 down
[6] = PSAC antagonists in infected red cells, primary screen, cell-based, P. falciparum Indochina, OD700, 18 h (AID 1157); settings: P. falciparum Indochina infected erythrocytes, osmotic lysis OD700, 18 h; higher = more signal, called active from +8 up or from −8 down
[7] = modulators of S6 phosphorylation in cells, primary screen, cell-based, A549, cytoblot, luminescence, serum-stimulated (AID 1158); settings: A549 phospho-S6 cytoblot, 5 h, higher = more signal;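 also: serum-stimulated A549 lung adenocarcinoma cells; signal is phosphorylated S6 detected by cytoblot immunostaining with HRP secondary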
[8] = molecular target: NADPH oxidase 2 (Homo sapiens) (UniProt P04839); experiment: NOX2-dependent H2O2 signal modulators, primary screen, NOX inhibitor project, cell-based, HEK293-NOX2, PMA-stimulated, Amplex Red fluorescence (AID 1159); settings: 45 min, higher = more signal, called active from +8 up or from −8 down; also: test concentration not given here
[9] = molecular target: NADPH oxidase 4 (Homo sapiens) (UniProt Q9NPH5); experiment: NOX4-dependent H2O2 signal modulators, primary screen, NOX inhibitor project, cell-based, HEK293-NOX4, tetracycline-induced, Amplex Red fluorescence (AID 1160); settings: 45 min, higher = more signal, called active from +8 up or from −8 down
[10] = molecular target: NADPH oxidase 5 (Homo sapiens) (UniProt Q96PH1); experiment: NOX5-dependent H2O2 signal modulators, primary screen, NOX inhibitor project, cell-based, HEK293-NOX5, Amplex Red fluorescence (AID 1161); settings: HEK293-NOX5, ionomycin, 45 min, higher = more signal
[11] = A549 cell viability effects, profiling panel, calcein-AM fluorescence, 48 h, basal (AID 1162); settings: higher = more signal; also: test concentration not given here
[12] = adipocyte viability effects, profiling panel, cell-based, 3T3-L1 adipocytes, calcein-AM fluorescence, 48 h, basal (AID 1163); settings: 3T3-L1 adipocytes viability, higher = more signal; also: test concentration not given here
[13] = HepG2 cell viability effects, profiling panel, calcein-AM fluorescence, 48 h, basal (AID 1164); settings: higher = more signal; also: test concentration not given here
[14] = MM1S cell viability effects, profiling panel, calcein-AM fluorescence, 48 h, basal (AID 1165); settings: higher = more signal;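 also: viability of MM1S multiple myeloma cells under basal unstimulated conditions; test concentration not given here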
[15] = basal RPMI8226 viability, no added stimulus, profiling panel, cell-based, calcein-AM fluorescence, 48 h, PK04 Diversity Set (AID 1166); settings: RPMI8226 myeloma viability, higher = more signal;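 also: cells grown under basal conditions without added stimulus; test concentration not given here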
[16] = basal HepG2 mitochondrial membrane potential changes, profiling panel, cell-based, JC-1 fluorescence, 24 h, 100 nL compound (AID 1167); settings: higher = more signal; also: test concentration not given here
[17] = basal 3T3-L1 adipocyte mitochondrial potential changes, profiling panel, cell-based, JC-1 fluorescence, 3T3-L1 adipocytes, 24 h, 100 nL compound (AID 1168); settings: JC-1 mitochondrial fluorescence, higher = more signal, called active from +8 up or from −8 down; also: test concentration not given here
[18] = basal RPMI8226 mitochondrial membrane potential changes, profiling panel, cell-based, JC-1 fluorescence, 24 h, 100 nL compound (AID 1169); settings: RPMI8226 myeloma, JC-1 mitochondrial potential fluorescence, higher = more signal; also: test concentration not given here
[19] = basal MM1S mitochondrial membrane potential changes, profiling panel, cell-based, JC-1 fluorescence, 24 h, 100 nL compound (AID 1170); settings: higher = more signal; also: test concentration not given here
[20] = A549 lung cancer cell viability effects, profiling panel, resazurin fluorescence, 24 h, PK04 Diversity Set (AID 1171); settings: higher = more signal, called active from +8 up or from −8 down; also: test concentration not given here

NADPH oxidase 4 (Homo sapiens), sequence (Q9NPH5 whole entry, looked up): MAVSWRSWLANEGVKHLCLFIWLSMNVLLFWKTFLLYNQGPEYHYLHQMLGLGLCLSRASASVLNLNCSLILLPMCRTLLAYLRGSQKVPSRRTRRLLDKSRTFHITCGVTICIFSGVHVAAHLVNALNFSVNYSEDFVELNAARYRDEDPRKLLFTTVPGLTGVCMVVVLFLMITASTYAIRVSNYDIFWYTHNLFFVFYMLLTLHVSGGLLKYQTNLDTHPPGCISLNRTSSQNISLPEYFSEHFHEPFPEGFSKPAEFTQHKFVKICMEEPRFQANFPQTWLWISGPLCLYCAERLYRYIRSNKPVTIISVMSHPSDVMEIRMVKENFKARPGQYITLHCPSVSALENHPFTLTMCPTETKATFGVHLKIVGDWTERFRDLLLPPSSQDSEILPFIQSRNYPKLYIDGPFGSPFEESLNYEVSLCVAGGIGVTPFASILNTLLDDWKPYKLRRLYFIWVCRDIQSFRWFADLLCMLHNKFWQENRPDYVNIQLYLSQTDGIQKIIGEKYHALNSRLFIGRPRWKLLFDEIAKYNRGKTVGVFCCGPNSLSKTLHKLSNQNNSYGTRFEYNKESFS
NADPH oxidase 2 (Homo sapiens), sequence (P04839 whole entry, looked up): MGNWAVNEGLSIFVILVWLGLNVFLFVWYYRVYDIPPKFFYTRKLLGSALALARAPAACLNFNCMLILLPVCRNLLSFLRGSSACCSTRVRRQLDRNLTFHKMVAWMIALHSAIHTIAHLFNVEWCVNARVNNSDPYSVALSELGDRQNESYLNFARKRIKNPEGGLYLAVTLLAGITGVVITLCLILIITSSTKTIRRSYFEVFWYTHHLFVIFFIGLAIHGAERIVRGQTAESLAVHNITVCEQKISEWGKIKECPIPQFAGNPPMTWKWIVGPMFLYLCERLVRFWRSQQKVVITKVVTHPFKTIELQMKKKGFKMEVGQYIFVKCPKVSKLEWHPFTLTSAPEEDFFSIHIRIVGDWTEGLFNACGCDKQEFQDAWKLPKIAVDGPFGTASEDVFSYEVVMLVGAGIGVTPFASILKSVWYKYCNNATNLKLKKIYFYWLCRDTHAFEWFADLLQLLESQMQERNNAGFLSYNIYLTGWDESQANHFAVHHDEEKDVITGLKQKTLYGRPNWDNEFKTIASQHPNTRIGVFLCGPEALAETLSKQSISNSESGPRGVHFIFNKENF
NADPH oxidase 5 (Homo sapiens), sequence (Q96PH1 whole entry, looked up): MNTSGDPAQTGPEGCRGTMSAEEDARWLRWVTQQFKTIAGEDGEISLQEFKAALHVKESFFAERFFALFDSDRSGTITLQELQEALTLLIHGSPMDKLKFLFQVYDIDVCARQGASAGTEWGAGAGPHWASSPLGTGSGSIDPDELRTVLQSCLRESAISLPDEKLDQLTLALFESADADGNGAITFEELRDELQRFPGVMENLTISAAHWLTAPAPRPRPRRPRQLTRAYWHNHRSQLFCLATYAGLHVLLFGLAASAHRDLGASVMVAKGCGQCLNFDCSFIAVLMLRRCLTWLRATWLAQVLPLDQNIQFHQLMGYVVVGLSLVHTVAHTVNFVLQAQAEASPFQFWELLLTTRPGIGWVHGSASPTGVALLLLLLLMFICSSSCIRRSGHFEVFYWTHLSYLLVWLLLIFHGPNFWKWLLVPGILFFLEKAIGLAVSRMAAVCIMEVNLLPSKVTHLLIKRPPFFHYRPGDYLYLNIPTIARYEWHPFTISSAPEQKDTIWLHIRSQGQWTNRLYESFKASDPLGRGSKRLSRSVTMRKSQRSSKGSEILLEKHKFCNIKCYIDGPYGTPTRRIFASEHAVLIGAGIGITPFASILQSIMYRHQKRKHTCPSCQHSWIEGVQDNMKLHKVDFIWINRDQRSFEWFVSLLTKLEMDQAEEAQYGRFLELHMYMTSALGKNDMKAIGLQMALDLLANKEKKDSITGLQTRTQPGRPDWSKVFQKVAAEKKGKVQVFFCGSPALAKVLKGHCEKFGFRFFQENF

| Compound | z-score [1] | composite z-score [2] | z-score [3] | z-score [4] | z-score [5] | z-score [6] | z-score [7] | z-score [8] | z-score [9] | z-score [10] | z-score [11] | z-score [12] | z-score [13] | z-score [14] | z-score [15] | z-score [16] | z-score [17] | z-score [18] | z-score [19] | z-score [20] |
| --- | --- | --- | --- | --- | --- | --- | --- | --- | --- | --- | --- | --- | --- | --- | --- | --- | --- | --- | --- | --- |
| CCCNC(=O)OC[C@H]1O[C@H](CCON=C[C@@H](NS(=O)(=O)c2ccc(C)cc2)[C@H](C)C=CCC(=O)OC)C=C[C@@H]1Oc1ccc(OC)cc1 | 0.0368 (inactive) | 0.0633 | 5.01 (inactive) | 1.2 (inactive) | 0.518 (inactive) | 0.441 (inactive) | -0.81 | 0.173 (inactive) | 0.361 (inactive) | -0.746 | -0.321 | 0.973 | -1.18 | -0.0312 | -0.773 | 0.421 | -2.4 (inactive) | -0.806 | 0.364 | 0.141 (inactive) |
| CCC1=NOC(CCC2CC(OC(=O)NCc3cccc4c3OCO4)CC3(CCCC(COC(=O)NCCc4ccc(Cl)cc4)O3)O2)C1 (stereo not given) | 0.13 (inactive) | -0.103 | 0.78 (inactive) | -0.172 (inactive) | -0.747 (inactive) | -0.268 (inactive) | -0.695 | 1.28 (inactive) | 0.891 (inactive) | 0.984 | -0.584 | -0.55 | -0.303 | 0.396 | -0.961 | -0.803 | 0.453 (inactive) | 0.0772 | -0.398 | 0.137 (inactive) |
| CC(C)=NOC[C@@H](O)[C@H]1O[C@@H]2OC(C)(C)O[C@@H]2[C@H]1O | 0.269 (inactive) | -0.0501 | 0.0289 (inactive) | 0.0612 (inactive) | -0.0091 (inactive) | 0.269 (inactive) | 0.0226 | -0.162 (inactive) | -0.514 (inactive) | 0.0874 | 0.112 | -1.53 | 0.139 | -0.112 | -0.0588 | -0.00334 | -1.09 (inactive) | -1.01 | 0.661 | -0.871 (inactive) |
| CO[C@@H](C(C)C)[C@@H](C)C1OC(=O)CC1O (stereo not given in full) | 0.486 (inactive) | -0.278 | -0.315 (inactive) | 0.0974 (inactive) | -0.566 (inactive) | -0.121 (inactive) | -0.289 | 1.29 (inactive) | 0.129 (inactive) | 0.368 | -0.729 | -0.121 | -0.349 | 0.534 | -0.908 | -0.518 | -0.419 (inactive) | -0.147 | -0.0891 | -0.196 (inactive) |
